This is an account of results in PubChem BioAssay AID493194 (Broad Institute, 2011).

Potency and affinity values are given separately. Records with an inconclusive call do not appear. Where a call stands in place of a potency, no number is given. Calls of active or inactive are those of the source.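 How the source made its calls: active means a valid curve of falling signal whose half-effect concentration is at most ten times the top tested dose; inconclusive means flat curve at 30 to 70% inhibition, or poor fit; inactive means signal rise, flat within 30%, or potency beyond limit.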

Chain of Scavenger receptor class B member 1 (Mus musculus) (Q61009 whole entry, looked up): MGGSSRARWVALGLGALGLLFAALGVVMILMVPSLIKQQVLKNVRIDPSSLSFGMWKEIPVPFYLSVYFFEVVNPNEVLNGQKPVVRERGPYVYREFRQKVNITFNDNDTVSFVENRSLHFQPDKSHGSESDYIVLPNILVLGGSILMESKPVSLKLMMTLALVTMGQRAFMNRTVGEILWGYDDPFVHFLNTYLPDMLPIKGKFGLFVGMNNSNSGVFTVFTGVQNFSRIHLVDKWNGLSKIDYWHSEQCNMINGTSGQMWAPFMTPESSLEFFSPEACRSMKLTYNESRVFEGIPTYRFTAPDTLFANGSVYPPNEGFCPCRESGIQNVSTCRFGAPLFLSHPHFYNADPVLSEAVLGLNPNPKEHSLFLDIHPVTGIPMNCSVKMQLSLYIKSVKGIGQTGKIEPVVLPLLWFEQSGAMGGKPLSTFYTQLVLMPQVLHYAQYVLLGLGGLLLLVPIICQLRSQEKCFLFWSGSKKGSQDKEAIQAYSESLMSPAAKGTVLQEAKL

The experiment has as its target Scavenger receptor class B member 1 (Mus musculus) (UniProt Q61009). Kind of experiment: inhibitors of SR-BI mediated HDL lipid uptake, dose response, ldlA[mSR-BI] cells, fluorescence, cherry pick (AID 493194).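 Further: CHO cells lacking LDL receptor and overexpressing mouse SR-BI; cellular uptake of fluorescently labeled HDL measured as cell fluorescence.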 The following applies: CHO ldlA[mSR-BI] DiI-HDL uptake fluorescence, 3 h; series mostly up to 35 µM.
As for `CC(=O)c1c(C)[nH]c(C(=O)Nc2ccc(C)c(S(=O)(=O)Nc3ccc(C)cc3C)c2)c1C`, the result was inactive.

On to `COc1ccc(OCCSc2nnc(-c3cccnc3)n2N)cc1`, for which the call was inactive. As to `COc1ccc(CCn2c(C)cc(C(=O)CSc3nc(N)cc(=O)[nH]3)c2C)cc1`, the compound was called inactive. `c1ccc(COn2c(-c3ccccc3)nc3c2CCc2nonc2-3)cc1`: the compound was classed as inactive. Take `COC(=O)/C=C/c1ccc2c(c1)S(=O)(=O)N(c1cccc(OC)c1)[C@H]2CC(=O)OC`: the call was inactive. Consider `O=C(Nc1ccccc1F)c1ccc2c(c1)CCN2S(=O)(=O)c1ccccc1`, for which the compound was classed as inactive.

Take `COc1ccc(CCNC(=O)CCC(=O)N2CC(C)Oc3ccc(Cl)cc32)cc1OC` (stereo not drawn): the result was inactive. The result for `O=C(Nc1ccc(-c2nc3ccccc3o2)cc1)c1cc(-n2cnnc2)ccc1Cl` reads “inactive”; that for `O=C(NCN1C(=O)C2C3C=CC(C3)C2C1=O)OC1CCCCC1` (stereo not drawn), “inactive”.

As for `COc1ccc(C)cc1N(CC(=O)NC1CCCC1)C(=O)Cn1nnc(-c2ccc(C)o2)n1`, the call was inactive. The value for `COc1ccc([C@H]2/C=C\CN(S(=O)(=O)c3cccc4cccnc34)[C@@H](C)C(=O)N2Cc2ccc(F)cc2)cc1` was “inactive”.

As for `Cc1ccc(C)c(N2CCN(CCCNC(=O)Cn3c(=O)c4cccn4c4cccnc43)CC2)c1`, the compound was classed as inactive. `COc1cccc(-c2csc(N3CCN(C(=S)Nc4cccc(C)c4)CC3)n2)c1`: the call was inactive. As for `COc1ccc(-c2[nH]c(-c3ccc(F)cc3)nc2SCC(=O)NC2CCCC2)cc1`, the call was inactive. `COc1ccc2c(c1)OC[C@H]1[C@H]2N2C(=O)c3cc(Cl)ccc3NC(=O)[C@@]2(C)[C@H]1c1ccccc1`: the outcome was inactive. For `CSc1ccccc1OCc1cc(C(=O)N(C)Cc2c(C)n[nH]c2C)no1`, the compound was classed as inactive. In the case of `Cc1c(C(=O)OCC2CCCO2)[nH]c2c1C(=O)CC(c1ccco1)C2` (stereo not drawn), the call was inactive. With `COc1cc(NC(=O)c2cc(-n3cnnc3)ccc2Cl)cc(OC)c1`, the outcome was inactive. `O=C(C[C@@H]1C/C=C\C[C@H](NC(=O)OCC2c3ccccc3-c3ccccc32)C(=O)O[C@H](c2ccccc2)CNC1=O)NCCO`: the compound was classed as inactive. In the case of `Cc1ccc(CNC(=O)c2ccc(N3CCC4(CC3)CC(c3cccc(Br)c3)=NO4)c([N+](=O)[O-])c2)cc1`, the call was inactive.

On to `CC(CCc1ccccc1)NC(=O)C1CCN(C(=O)c2sccc2-n2cccc2)CC1` (stereo not drawn), for which the call was inactive. Consider `CCC(C)c1ccccc1N1CC(C(=O)N2CCN(S(=O)(=O)c3ccccc3Br)CC2)CC1=O` (stereo not drawn), for which the outcome was inactive. `Cc1ccc(NS(=O)(=O)c2ccc(C(=O)NNC(=O)c3ccccc3O)cc2)cc1`: the call was inactive. In the case of `CN(C(=O)COC(=O)c1c[nH]c(=O)[nH]c1=O)C1CCCCC1`, the compound was classed as inactive. For `CCOc1ccccc1NC(=O)N1C2CCCC1CC(NC(=O)C1CC1)C2` (stereo not drawn), the call was inactive. For the compound `CC(=O)c1ccc(N2CCN(C(=O)c3cc(-c4cccnc4)nc4ccc(Br)cc34)CC2)cc1`, the outcome was inactive.

`COc1ccc(OC[C@@H](O)CNC(=O)c2cccc3c2C(=O)c2ccc(-c4ccc(F)cc4OCc4ccccc4)cc2S3(=O)=O)cc1`: the outcome was inactive.

As for `CCc1cc(CNC(=O)C2CCC(=O)N(CCc3cccc(F)c3)C2)on1` (stereo not drawn), the result was inactive. For `O=C(O)c1cc(N2C(=O)C=CC2=O)cc(N2C(=O)C=CC2=O)c1`, the call was inactive. With `CC(C)(C)OC(=O)N1CSC[C@H]1C(=O)NC[C@H](CC(=O)O)c1ccc(Cl)cc1`, the compound was called inactive. Consider `O=C(O)CC(C(=O)Nc1cccc(C(F)(F)F)c1)C1CCCO1` (stereo not drawn), for which the call was inactive. `Cc1ccc(C(C(=O)NC(C)(C)C)N(Cc2cccs2)C(=O)c2ccc3c(c2)OCCO3)cc1` (stereo not drawn): the result was inactive. For `Cc1nn(Cc2c(Cl)cccc2Cl)c(C)c1NC(=O)CCCn1nc([N+](=O)[O-])c(Cl)c1C`, the result was inactive. With `Cc1ccc(-c2cc(C(=O)Nc3ccc(S(=O)(=O)Nc4onc(C)c4C)cc3)[nH]n2)c(O)c1`, the call was inactive. Take `CCNc1nc(Cl)nc(-c2cn(-c3ccccc3)c3ccccc23)n1`: the result was inactive. As for `CCC(=O)Nc1ccc(Cl)c(NC(=O)c2cccc(OC)c2)c1`, the outcome was inactive. In the case of `CCCCc1nnc(NC(=O)c2ccc(OCc3c(C)noc3C)cc2)s1`, the result was inactive. The value for `COc1cc2c(C#CCCCO)c(-c3ccsc3)oc(=O)c2cc1OC` was “inactive”.
